PubChem BioAssay AID2685 (National Center for Advancing Translational Sciences (NCATS), 2010)
The whole screen tested about 320,000 compounds, of which about 2,100 (0.66%) were called active. Inconclusive results (about 53%) are left out. Calls follow the shape of the dose curve; as a rule, active = well fitted inhibition curve with a large enough effect in the signal ratio, with a control signal flat (not every such curve was filed as active); inconclusive = small, poorly fitted or top-dose-only effect, or effect the other way, or a change in a side signal; inactive = flat fitted curve, though single readings scatter; the % refers to the signal ratio. The full list was thinned out, with actives kept by preference.

assay: qHTS Assay for Lipid Storage Modulators in Drosophila S3 Cells; settings: BODIPY lipid droplet fluorescence, 18-24 h, cells fed with added oleic acid; cell number change: measured here: cell count max response; series mostly up to 46.1 µM; lipid storage change, negative = inhibition: at the top concentration;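 as to cell number change: cells counted by Cell Tracker Red CMTPX staining in the red channel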; as to lipid storage change, negative = inhibition: % is scaled to controls: 0 for no effect and ±100 for the full control effect
In short: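 Drosophila S3 cells loaded with oleic acid (400 uM, as added) and compounds at several concentrations; lipid droplets imaged by 488-nm laser-scanning cytometry, 500–530 nm intensity and object ratio to cell channel. Percent activity normalized to 20 uM Triacsin C.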
Potency is read from the fitted curve at half-maximal effect.

With `CCCn1cc(S(=O)(=O)c2ccc(OC)cc2)c(=O)c2cc(OCC)ccc21` as the molecule, how does the “outcome” value read?
The value was “inactive”.

For `CC(=Nc1ccc(O)cc1)c1sc2ccccc2c1O`, which “lipid storage change, negative = inhibition” value is on record?
The value was 4.99% (inactive).

What about the cell number change of the same molecule?
Its cell number change is 0.835%.

With `CC(C)N(C(=S)Nc1cccc(C(F)(F)F)c1)C(C)c1ccccn1` (configuration not stated) as the molecule, how does the “outcome” value read?
Its value is “inactive”.

Which “lipid storage change, negative = inhibition” value does the source give for `C=C1CCN(C(C(=O)OC)C(C)C)S(=O)(=O)c2ccccc21` (configuration not stated) here?
Its value is -1.62% (inactive).

And the cell number change?
Its cell number change is 0.159%.

For `O=C(Nc1ccc(Cl)cc1)Nc1ccon1`, which “lipid storage change, negative = inhibition” value is on record?
Its value is -1.42% (inactive).

And the cell number change?
Its cell number change is 28.2%.

What does the source list for `CCCCc1nnc(NC(=O)CSc2nc(O)c(-c3ccccc3)c(=O)[nH]2)s1`?
lipid storage change, negative = inhibition: -3.64% (inactive); cell number change: -17.7%

With `COCCCNC(=O)CC(NS(=O)(=O)c1ccc(Cl)cc1)c1ccco1` (configuration not stated) as the molecule, how does the Potency read?
Its Potency is 32.6 µM (active).

For `Cc1cc2c3c(ccc(C)c3n1)N=CN2c1ccccc1`, which “outcome” value is on record?
Its value is “inactive”.

With `C=CCn1cccc(C(=O)Nc2ccc(C)cc2)c1=O` as the molecule, how does the “lipid storage change, negative = inhibition” value read?
The value was 15.4% (inactive).

What about the cell number change of the same molecule?
Its cell number change is 10.2%.

Which results are given for `CC(C)C(=O)N1CCN(c2ccccc2NC(=O)c2ccc([N+](=O)[O-])o2)CC1`?
lipid storage change, negative = inhibition: -43.4% (inactive); cell number change: -10.5%

For `CC1(C)CC(=O)c2cc(NC(=O)c3ccccc3)c(=O)oc2C1`, which “lipid storage change, negative = inhibition” value is on record?
The value was 3.26% (inactive).

And the cell number change?
Its cell number change is 6.08%.

What does the source list for `CC(=O)Nc1ccc(S(=O)(=O)NC2CC2)cc1`?
lipid storage change, negative = inhibition: 11% (inactive); cell number change: -7.3%

With `CC(C)(C)OC(=O)NCCCC[C@H](NC(=O)c1[nH]cnc1C(=O)Nc1ccc(CNC(=O)OC(C)(C)C)cc1)C(=O)OC(C)(C)C` as the molecule, how does the “outcome” value read?
The value was “inactive”.

With `COc1ccc(-n2ncc3c2CC(C)(C)CC3NC(=O)c2ccc(OC)o2)cc1` (configuration not stated) as the molecule, how does the “lipid storage change, negative = inhibition” value read?
The value was 1.29% (inactive).

And the cell number change?
The cell number change was -8.87%.

What does the source list for `COc1cc([N+](=O)[O-])ccc1N1C(=O)C2C3C=CC(C4CC34)C2C1=O` (configuration not stated)?
lipid storage change, negative = inhibition: -12.7% (inactive); cell number change: -23.6%

Which “lipid storage change, negative = inhibition” value does the source give for `Cc1ccc(NC(=O)c2cccnc2)cc1S(=O)(=O)N(C)C` here?
Its value is -15% (inactive).

And the cell number change?
The cell number change was 5.29%.

What does the source list for `CCOC(=O)/C(=N\NC(=O)c1ccccc1)c1ccccc1`?
lipid storage change, negative = inhibition: -1.81% (inactive); cell number change: 17.6%

What does the source list for `O=C(COC(=O)c1ccc(OC(F)F)cc1)NCCNC(=O)COC(=O)c1ccc(OC(F)F)cc1`?
lipid storage change, negative = inhibition: 1.33% (inactive); cell number change: -4.4%

With `NC(=O)c1ccc(NC(=O)COC(=O)/C=C/c2ccc3c(c2)OCO3)cc1` as the molecule, how does the “lipid storage change, negative = inhibition” value read?
The value was -1.6% (inactive).

What about the cell number change of the same molecule?
Its cell number change is 9.72%.

Which “lipid storage change, negative = inhibition” value does the source give for `CCOC(=O)C1CCN(C(=O)CC(NS(=O)(=O)c2ccc(OC)cc2)C(C)C)CC1` (configuration not stated) here?
Its value is 8% (inactive).

What about the cell number change of the same molecule?
The cell number change was 5.69%.

Which “lipid storage change, negative = inhibition” value does the source give for `CC(=O)c1c(C)[nH]c(C(=O)OCC(=O)N2CC(=O)Nc3ccccc32)c1C` here?
Its value is 20.9% (inactive).

What about the cell number change of the same molecule?
Its cell number change is 17.6%.

For `Cc1nn(C)c(C)c1/C=N/NC(=O)CCn1nc(C)c([N+](=O)[O-])c1C`, which “lipid storage change, negative = inhibition” value is on record?
The value was 9.31% (inactive).

What about the cell number change of the same molecule?
The cell number change was -10.6%.

For `CCS(=O)(=O)c1ccc2oc(SCC(=O)Nc3ccc(OC)cc3)nc2c1`, which “lipid storage change, negative = inhibition” value is on record?
The value was 11.2% (inactive).

What about the cell number change of the same molecule?
The cell number change was 7.84%.

Which results are given for `O=C1NC2(CCCCC2)Cc2ccccc21`?
lipid storage change, negative = inhibition: 20.7% (inactive); cell number change: 2.36%

With `CCc1ccc(S(=O)(=O)/N=C2\C=C(Nc3ccc(O)cc3)C(=O)c3ccccc32)cc1` as the molecule, how does the “lipid storage change, negative = inhibition” value read?
Its value is -100% (inactive).

What about the cell number change of the same molecule?
The cell number change was 15.8%.

Which results are given for `O=c1[nH]c2ccccc2n2c(-c3ccncc3)nnc12`?
lipid storage change, negative = inhibition: -8.9% (inactive); cell number change: -11.8%

What does the source list for `Cc1nn(CC(=O)Nc2ccc(Cl)c(S(=O)(=O)N(C)C)c2)c(C)c1[N+](=O)[O-]`?
Potency: 0.58 µM (active); cell number change: -5.49%

Which “lipid storage change, negative = inhibition” value does the source give for `O=C(NC(=S)Nc1ccc(S(=O)(=O)Nc2nccs2)cc1)c1ccc(Br)o1` here?
The value was 2.23% (inactive).

What does the source list for `O=C(OCC(=O)N1CCCC1)c1c(Cl)ccc(Cl)c1Cl`?
Potency: 2.91 µM (active); cell number change: 9.01%

For `CCOC(=O)C1=C(C)N=C2SCCC(=O)N2C1c1cccs1` (configuration not stated), which “lipid storage change, negative = inhibition” value is on record?
Its value is 9.97% (inactive).

What about the cell number change of the same molecule?
Its cell number change is -2.29%.

With `C=CCn1c(C)c(C(C)=O)c(N2CCOCC2)nc1=S` as the molecule, how does the Potency read?
The Potency was 23.1 µM (active).

And the cell number change?
Its cell number change is -4.96%.

With `COc1ccc(-c2nnn(CC(=O)N3CCN(c4ccc(F)cc4)CC3)n2)cc1` as the molecule, how does the “lipid storage change, negative = inhibition” value read?
The value was -12.3% (inactive).

And the cell number change?
The cell number change was 0.734%.

For `O=c1oc(-c2cccc([N+](=O)[O-])c2)nc2ccccc12`, which “lipid storage change, negative = inhibition” value is on record?
Its value is 12% (inactive).

And the cell number change?
The cell number change was 0.88%.

With `Cc1ccc(Cl)cc1N(CC(=O)Nc1cccc(N(C)S(C)(=O)=O)c1)S(C)(=O)=O` as the molecule, how does the Potency read?
Its Potency is 14.6 µM (active).

What about the cell number change of the same molecule?
Its cell number change is -15.4%.

With `COC(=O)c1ccccc1NC(=O)C1=CC(c2cccs2)=NS(=O)(=O)N1C` as the molecule, how does the “lipid storage change, negative = inhibition” value read?
The value was 14.1% (inactive).

And the cell number change?
Its cell number change is 5.19%.

What does the source list for `CCC(C)(C)NC(=O)CN(C(=O)C(=O)Nc1ccc2c(c1)OCCO2)C1CC1`?
Potency: 1.16 µM (active); cell number change: -1.67%

Which “lipid storage change, negative = inhibition” value does the source give for `CCN(c1ccccc1)S(=O)(=O)c1cc(NC(=O)COC(=O)C2CC2)ccc1Cl` here?
The value was 4.21% (inactive).

And the cell number change?
Its cell number change is 6.19%.

For `CC(C)Nc1nc(SC(C)C(=O)Nc2ccccc2)nc(N(C)C)n1` (configuration not stated), which Potency is on record?
Its Potency is 8.2 µM (active).

What about the cell number change of the same molecule?
The cell number change was -27.6%.

With `O=C(OCc1nnc(-c2ccccc2)o1)c1cc(S(=O)(=O)N2CCOCC2)ccc1F` as the molecule, how does the “lipid storage change, negative = inhibition” value read?
The value was 14.7% (inactive).

And the cell number change?
The cell number change was -16.6%.

Which results are given for `Cc1ccc(Nc2nc(-c3ccncc3)nc3ccccc23)cc1`?
lipid storage change, negative = inhibition: 6.48% (inactive); cell number change: -7.93%

What does the source list for `CC1Oc2ccccc2C=C1/C=N/NC(=O)[C@@H](C)NC(=O)OC(C)(C)C` (some centres not stated)?
lipid storage change, negative = inhibition: 5.39% (inactive); cell number change: 8.38%

For `COCCCn1c(=O)c2sccc2n2c(CCCC(=O)NCC3CCCO3)nnc12` (configuration not stated), which Potency is on record?
The Potency was 18.4 µM (active).

And the cell number change?
Its cell number change is 11.8%.

Which results are given for `COc1ccc(NC2CCCN(C(=O)CSc3ccccn3)C2)cc1OC` (configuration not stated)?
lipid storage change, negative = inhibition: -17.1% (inactive); cell number change: -4.53%

For `CCN1C(=O)[C@@H]2[C@@H](c3ccc(-c4ccc5c(c4)OCO5)c(OC)c3)N3CCC[C@@]3(C(=O)OC)[C@@H]2C1=O`, which “lipid storage change, negative = inhibition” value is on record?
Its value is 5.27% (inactive).

And the cell number change?
The cell number change was -1.65%.

Which Potency does the source give for `Cc1ccc(-n2nc3c(=O)n(CC(=O)NCCCc4ccccc4)nc(C)c3c2C)cc1` here?
Its Potency is 18.4 µM (active).

And the cell number change?
The cell number change was 21%.

Which “lipid storage change, negative = inhibition” value does the source give for `Oc1[nH]c2ccccc2c1N=Nc1ncnc2c1oc1ccccc12` here?
The value was -11.9% (inactive).

And the cell number change?
The cell number change was 8.73%.

For `CC(C)(C)NC(=O)NC(=O)COC(=O)C1=COCCO1`, which “lipid storage change, negative = inhibition” value is on record?
Its value is -1.3% (inactive).

And the cell number change?
The cell number change was -19.1%.

With `N=c1c(C(=O)NCCc2ccccc2)cc2c(=O)n3ccccc3nc2n1Cc1ccco1` as the molecule, how does the Potency read?
Its Potency is 0.82 µM (active).

And the cell number change?
Its cell number change is -1.35%.

With `CCc1cc2c(-c3ccccc3)cc(=O)oc2cc1OCC(=O)NCC1CCC(C(=O)O)CC1` (configuration not stated) as the molecule, how does the “lipid storage change, negative = inhibition” value read?
The value was -3.52% (inactive).

And the cell number change?
The cell number change was 22.7%.
